Where “and” joins values, the source holds several entries; their conditions need not be identical. Equal entries are not always repeated. Where a structure was tested more than once in an assay, its records may differ in their call. Calls of active or inactive are those of the source. The calls were made as follows: active = hit-call score of the fitted dose curve at least 0.9, where 1 is the maximum; inactive = score below 0.9.
Read-out: Monokine induced gamma interferon (MIG), CXCL9 (gene 4283)
Assay: BSK_SAg_MIG: BioMAP Diversity Plus: SAg Assay for Monokine induced gamma interferon (MIG) Biomarker Activity (AID 2283092)
Details: primary human HUVEC with PBMC; actives raise or lower the signal
How it was run: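 Endothelial cells and PBMC were co-cultured, exposed to test chemicals, and sampled 24 h later. MIG was measured by ELISA, and responses were fitted in both directions relative to DMSO.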
In the case of `C=CC(=O)OCC(F)(F)C(F)F`, the AC50 is reported as 53.5 µM (active) and 45.4 µM (active).
For `COP(=O)(O)OC`, the outcome was “inactive”.
For `O=C(O)C(F)(F)C(F)(F)C(=O)O`, the outcome was “inactive”.
In the case of `O=C(O)C=CC(F)(C(F)(F)F)C(F)(F)F`, the outcome is reported as “inactive”.
For `O=C(O)C(F)(F)OC(F)(F)C(F)(F)OC(F)(F)F`, the outcome was “inactive”.
With `COP(N)(=S)OC` the outcome was “inactive”.
For `CCCCN(CCCC)SN(C)C(=O)Oc1cccc2c1OC(C)(C)C2`, the AC50 was 32.1 µM (active).
For `FC(F)(F)C(F)(C(F)(F)F)C(F)(F)C(F)(F)CC1CO1` (configuration not stated), the outcome was “inactive”.
For `CCOP(=S)(OCC)SCS(=O)(=O)CC`, the outcome was “inactive”.
With `CC(C)Nc1ccc(Nc2ccccc2)cc1` the AC50 was 9.5 µM (active).
In the case of `CC(O)C(F)(F)C(F)(F)F` (configuration not stated), the outcome is reported as “inactive”.
In the case of `CCN(CC)c1ccccc1`, the outcome is reported as “inactive”.
In the case of `O=C(O)C(F)(OC(F)(F)C(F)(F)C(F)(F)F)C(F)(F)F` (configuration not stated), the outcome is reported as “inactive”.
With `ClC(Cl)c1ccccc1` the outcome was “inactive”.
With `Cc1ccc2c(c1N)C(=O)c1ccccc1C2=O` the outcome was “inactive”.
With `O=S1(=O)OCC2C(CO1)C1(Cl)C(Cl)=C(Cl)C2(Cl)C1(Cl)Cl` (configuration not stated) the outcome was “inactive”.
For `O=P(Oc1ccccc1)(Oc1ccccc1)Oc1ccccc1`, the AC50 was 31.3 µM (active).
In the case of `OCC(F)(F)OC(F)(F)C(F)(F)OC(F)(F)C(F)(F)OC(F)(F)F`, the outcome is reported as “inactive”.
With `OCC(F)(F)OC(F)(F)C(F)(F)OC(F)(F)C(F)(F)OC(F)(F)CO` the outcome was “inactive”.
For `[N-]=[N+]=[N-]`, the outcome was “inactive”.
For `CSC(C)(C)C=NO`, the outcome was “inactive”.
For `CCCCC(CC)COP(=O)(Oc1ccccc1)Oc1ccccc1` (configuration not stated), the outcome was “inactive”.
In the case of `CCCCc1ccccc1`, the outcome is reported as “inactive”.
For `CCOP(=S)(NC(C)C)Oc1ccccc1C(=O)OC(C)C` (configuration not stated), the outcome was “inactive”.
With `CCCN(CCC)c1c([N+](=O)[O-])cc(C(C)C)cc1[N+](=O)[O-]` the outcome was “inactive”.
For `CCCCC(CC)COC(=O)c1c(Br)c(Br)c(Br)c(Br)c1C(=O)OCC(CC)CCCC` (configuration not stated), the outcome was “inactive”.
In the case of `CC(Cl)CN(C)C` (configuration not stated), the outcome is reported as “inactive”.
In the case of `COC(=O)C(F)(F)C(F)(F)OC(F)(C(F)(F)F)C(F)(F)OC(F)=C(F)F` (configuration not stated), the outcome is reported as “inactive”.

Read-out: not listed separately
Assay: BSK_SAg_PBMCCytotoxicity: PBMC Cytotoxicity Assessment in the BioMAP Diversity Plus: SAg Assay (AID 2283093);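 also: PBMC viability measured as Alamar Blue reduction fluorescence at 546/580 nm; fitted both ways against DMSO so a hit may be loss or gain of signal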;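 as to AC50: PBMC superantigen activated with SEB plus TSST-1 one hour after compound addition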
Details: primary human HUVEC with PBMC
How it was run: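 HUVEC/PBMC co-culture; PBMC exposed to chemical 1 h before SEB and TSST-1 activation (20 ng/mL each), incubated 90 h, then Alamar Blue 6 h, fluorescence 546/580 nm. Bidirectional fit versus DMSO baseline.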
With `C=CC(=O)OCC(F)(F)C(F)F` the AC50 was 15.1 µM (active) and the outcome was “inactive”.
In the case of `COP(=O)(O)OC`, the outcome is reported as “inactive”.
With `O=C(O)C(F)(F)C(F)(F)C(=O)O` the outcome was “inactive”.
In the case of `O=C(O)C=CC(F)(C(F)(F)F)C(F)(F)F`, the outcome is reported as “inactive”.
In the case of `O=C(O)C(F)(F)OC(F)(F)C(F)(F)OC(F)(F)F`, the outcome is reported as “inactive”.
In the case of `COP(N)(=S)OC`, the outcome is reported as “inactive”.
In the case of `CCCCN(CCCC)SN(C)C(=O)Oc1cccc2c1OC(C)(C)C2`, the AC50 is reported as 25 µM (active).
With `FC(F)(F)C(F)(C(F)(F)F)C(F)(F)C(F)(F)CC1CO1` (configuration not stated) the outcome was “inactive”.
For `CCOP(=S)(OCC)SCS(=O)(=O)CC`, the outcome was “inactive”.
In the case of `CC(C)Nc1ccc(Nc2ccccc2)cc1`, the AC50 is reported as 0.016 µM (active).
With `CC(O)C(F)(F)C(F)(F)F` (configuration not stated) the outcome was “inactive”.
In the case of `CCN(CC)c1ccccc1`, the outcome is reported as “inactive”.
With `O=C(O)C(F)(OC(F)(F)C(F)(F)C(F)(F)F)C(F)(F)F` (configuration not stated) the outcome was “inactive”.
For `ClC(Cl)c1ccccc1`, the outcome was “inactive”.
For `Cc1ccc2c(c1N)C(=O)c1ccccc1C2=O`, the outcome was “inactive”.
For `O=S1(=O)OCC2C(CO1)C1(Cl)C(Cl)=C(Cl)C2(Cl)C1(Cl)Cl` (configuration not stated), the outcome was “inactive”.
With `O=P(Oc1ccccc1)(Oc1ccccc1)Oc1ccccc1` the outcome was “inactive”.
With `OCC(F)(F)OC(F)(F)C(F)(F)OC(F)(F)C(F)(F)OC(F)(F)F` the AC50 was 15.3 µM (active) and 21.2 µM (active).
For `OCC(F)(F)OC(F)(F)C(F)(F)OC(F)(F)C(F)(F)OC(F)(F)CO`, the outcome was “inactive”.
With `[N-]=[N+]=[N-]` the outcome was “inactive”.
For `CSC(C)(C)C=NO`, the outcome was “inactive”.
For `CCCCC(CC)COP(=O)(Oc1ccccc1)Oc1ccccc1` (configuration not stated), the AC50 was 20 µM (active).
With `CCCCc1ccccc1` the outcome was “inactive”.
With `CCOP(=S)(NC(C)C)Oc1ccccc1C(=O)OC(C)C` (configuration not stated) the outcome was “inactive”.
With `CCCN(CCC)c1c([N+](=O)[O-])cc(C(C)C)cc1[N+](=O)[O-]` the AC50 was 13.9 µM (active).
With `CCCCC(CC)COC(=O)c1c(Br)c(Br)c(Br)c(Br)c1C(=O)OCC(CC)CCCC` (configuration not stated) the outcome was “inactive”.
In the case of `CC(Cl)CN(C)C` (configuration not stated), the outcome is reported as “inactive”.
For `COC(=O)C(F)(F)C(F)(F)OC(F)(C(F)(F)F)C(F)(F)OC(F)=C(F)F` (configuration not stated), the outcome was “inactive”.

Read-out: Interleukin-8 (IL8), CXCL8 (gene 3576)
Assay: BSK_SAg_IL8: BioMAP Diversity Plus: SAg Assay for Interleukin-8 (IL8) Biomarker Activity (AID 2283094)
Details: primary human HUVEC with PBMC; actives raise or lower the signal
How it was run: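 ELISA read-out of IL-8 in a primary human vascular co-culture (umbilical vein endothelium plus PBMC), taken 24 h after compound addition. Values derive from bidirectional fits against DMSO negative controls.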
With `C=CC(=O)OCC(F)(F)C(F)F` the AC50 was 20.7 µM (active) and 9.88 µM (active).
With `COP(=O)(O)OC` the outcome was “inactive”.
In the case of `O=C(O)C(F)(F)C(F)(F)C(=O)O`, the outcome is reported as “inactive”.
For `O=C(O)C=CC(F)(C(F)(F)F)C(F)(F)F`, the outcome was “inactive”.
With `O=C(O)C(F)(F)OC(F)(F)C(F)(F)OC(F)(F)F` the outcome was “inactive”.
For `COP(N)(=S)OC`, the outcome was “inactive”.
With `CCCCN(CCCC)SN(C)C(=O)Oc1cccc2c1OC(C)(C)C2` the AC50 was 33 µM (active).
In the case of `FC(F)(F)C(F)(C(F)(F)F)C(F)(F)C(F)(F)CC1CO1` (configuration not stated), the outcome is reported as “inactive”.
With `CCOP(=S)(OCC)SCS(=O)(=O)CC` the outcome was “inactive”.
In the case of `CC(C)Nc1ccc(Nc2ccccc2)cc1`, the AC50 is reported as 5.34 µM (active).
In the case of `CC(O)C(F)(F)C(F)(F)F` (configuration not stated), the outcome is reported as “inactive”.
In the case of `CCN(CC)c1ccccc1`, the outcome is reported as “inactive”.
In the case of `O=C(O)C(F)(OC(F)(F)C(F)(F)C(F)(F)F)C(F)(F)F` (configuration not stated), the AC50 is reported as 9.29 µM (active) and the outcome is reported as “inactive”.
For `ClC(Cl)c1ccccc1`, the outcome was “inactive”.
For `Cc1ccc2c(c1N)C(=O)c1ccccc1C2=O`, the outcome was “inactive”.
With `O=S1(=O)OCC2C(CO1)C1(Cl)C(Cl)=C(Cl)C2(Cl)C1(Cl)Cl` (configuration not stated) the outcome was “inactive”.
In the case of `O=P(Oc1ccccc1)(Oc1ccccc1)Oc1ccccc1`, the AC50 is reported as 30.2 µM (active).
For `OCC(F)(F)OC(F)(F)C(F)(F)OC(F)(F)C(F)(F)OC(F)(F)F`, the AC50 was 43.9 µM (active) and 43.4 µM (active).
With `OCC(F)(F)OC(F)(F)C(F)(F)OC(F)(F)C(F)(F)OC(F)(F)CO` the AC50 was 17.9 µM (active) and the outcome was “inactive”.
In the case of `[N-]=[N+]=[N-]`, the outcome is reported as “inactive”.
For `CSC(C)(C)C=NO`, the outcome was “inactive”.
For `CCCCC(CC)COP(=O)(Oc1ccccc1)Oc1ccccc1` (configuration not stated), the AC50 was 7.9 µM (active).
In the case of `CCCCc1ccccc1`, the outcome is reported as “inactive”.
For `CCOP(=S)(NC(C)C)Oc1ccccc1C(=O)OC(C)C` (configuration not stated), the outcome was “inactive”.
For `CCCN(CCC)c1c([N+](=O)[O-])cc(C(C)C)cc1[N+](=O)[O-]`, the AC50 was 32.4 µM (active).
In the case of `CCCCC(CC)COC(=O)c1c(Br)c(Br)c(Br)c(Br)c1C(=O)OCC(CC)CCCC` (configuration not stated), the outcome is reported as “inactive”.
In the case of `CC(Cl)CN(C)C` (configuration not stated), the outcome is reported as “inactive”.
For `COC(=O)C(F)(F)C(F)(F)OC(F)(C(F)(F)F)C(F)(F)OC(F)=C(F)F` (configuration not stated), the outcome was “inactive”.
